Results as given in PubChem BioAssay (NCI).
The panel holds about 79,000 compounds, 15% with a hit somewhere; the sample as a whole holds those more often. Unmarked numbers belong to inactive results. Calls of active or inactive are those of the source. No stated cut-off is given here; in the data, active means growth inhibition above about 70%; inactive means the rest.

Experiments:
[1] = NCI Yeast Anticancer Drug Screen. Data for the rad50 strain (AID 155);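 further: 0% = growth of vehicle-only cultures of the same strain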; conditions: S. cerevisiae rad50 strain growth inhibition, active compounds read high
In short: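 A DNA repair-deficient yeast mutant serves as the test organism; compound-induced growth inhibition is calculated against vehicle-treated cells.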

[2] = NCI Yeast Anticancer Drug Screen. Data for the mec2-1 strain (AID 157); conditions: S. cerevisiae mec2-1 strain, active compounds read high
In short: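 Readout is yeast growth inhibition, normalised to vehicle-treated controls, in the mec2-1 strain exposed to compound.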

[3] = NCI Yeast Anticancer Drug Screen. Data for the sgs1 mgt1 strain (AID 161);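 further: 0% = growth of cultures given vehicle only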; conditions: S. cerevisiae sgs1 mgt1 strain, active compounds read high
In short: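 This yeast growth screen uses a strain with defined DNA-repair lesions; compound-treated growth is compared with vehicle-treated growth.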

[4] = NCI Yeast Anticancer Drug Screen. Data for the cln2 rad14 strain (AID 165);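 further: 0% = growth equal to vehicle treated cultures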; conditions: S. cerevisiae cln2 rad14 strain, active compounds read high
In short: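 Relative to vehicle controls, growth inhibition of compound-treated cln2 rad14 yeast was recorded.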

[5] = NCI Yeast Anticancer Drug Screen. Data for the bub3 strain (AID 167); conditions: S. cerevisiae bub3 mutant strain, active compounds read high
In short: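 Inhibition values come from growth of compound-treated mutant yeast normalised to vehicle-treated controls.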

[6] = NCI Yeast Anticancer Drug Screen. Data for the mlh1 rad18 strain (AID 175); conditions: S. cerevisiae mlh1 rad18 strain growth inhibition, active compounds read high
In short: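 Test agents were incubated with a yeast strain of defined genotype (DNA damage repair defect). Inhibition of growth was derived by comparison with vehicle-exposed cultures.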

[7] = at 5.0 µM (retest, dose inferred, filed as 0.5)
[8] = at 50.0 µM (retest, dose inferred, filed as 5.0)

Row | SMILES | growth inhibition [1, 7] | growth inhibition [1, 8] | growth inhibition ([1]; at 50.0 µM) | growth inhibition [2, 7] | growth inhibition [2, 8] | growth inhibition ([2]; at 50.0 µM) | growth inhibition [3, 7] | growth inhibition [3, 8] | growth inhibition ([3]; at 50.0 µM) | growth inhibition [4, 7] | growth inhibition [4, 8] | growth inhibition ([4]; at 50.0 µM) | growth inhibition [5, 7] | growth inhibition [5, 8] | growth inhibition ([5]; at 50.0 µM) | growth inhibition [6, 7] | growth inhibition [6, 8] | growth inhibition ([6]; at 50.0 µM)
1 | Oc1ccc(O)c2c(O)c3ccccc3c(O)c12 | 24% | 86% (active) | 76.7% (active) | 15% | 77% (active) | 50.4% | 10% | 85% (active) | 80.5% (active) | 15% | 58% | 30.9% | 3% | 82% (active) | 65.7% | 20% | 94% (active) | 78.9% (active)
2 | O=P1(NCC2CCCO2)OCC2(CO1)COP(=O)(NCC1CCCO1)OC2 (centres undefined) | 99% (active) | 95% (active) | 47.3% | 100% (active) | 98% (active) | 99.6% (active) | 100% (active) | 98% (active) | 99% (active) | 99% (active) | 96% (active) | 98.4% (active) | 99% (active) | 97% (active) | 98.5% (active) | 100% (active) | 96% (active) | 98.7% (active)
3 | CCc1ccccc1SC(C)=O | 6% | 55% | 29.9% | 13% | 70% (active) | 62% | 3% | 42% | 44.5% | 11% | 69% | 59.9% | 7% | 77% (active) | 80.9% (active) | 1% | 60% | 65.3%
4 | COc1ccc2nccc(C(=O)CBr)c2c1 | 24% | 23% | 92% (active) | 32% | -5% | 93% (active) | 61% | 20% | 97.4% (active) | -1% | 10% | 31.3% | 13% | 34% | 97.2% (active) | 31% | 37% | 96.6% (active)
5 | CC(C)CCOC(=O)Nc1cccc(Cl)c1 | 2% | 76% (active) | 62.1% | -4% | 11% | 12.8% | 0% | 36% | 66.2% | 1% | -8% | 13.2% | 47% | 17% | -0.75% | 4% | 33% | 44%
6 | O=C1OC(OCC#CCOC2OC(=O)C(Cl)=C2Cl)C(Cl)=C1Cl (centres undefined) | 37% | 99% (active) | 99.4% (active) | 28% | 99% (active) | 99.7% (active) | 46% | 100% (active) | 99.3% (active) | 28% | 99% (active) | 97.8% (active) | 26% | 99% (active) | 98.3% (active) | 46% | 99% (active) | 99.5% (active)
7 | Cc1ccnc(-c2cc(C)ccn2)c1 | 6% | 96% (active) | 64% | -3% | 98% (active) | 23.1% | -4% | 57% | 57.9% | -1% | 95% (active) | -46.7% | 4% | 91% (active) | -3.15% | 7% | 98% (active) | 37.9%
8 | C(=Nc1ccccc1)c1cn(Cc2ccccc2)c2ccccc12 | 90% (active) | 95% (active) | 83.1% (active) | 99% (active) | 99% (active) | -10.2% | 99% (active) | 99% (active) | 64.7% | 100% (active) | 99% (active) | -12.6% | 99% (active) | 99% (active) | 11.6% | 99% (active) | 97% (active) | 36.9%
9 | Cc1c(Cl)cccc1NC(=O)/C(Cl)=C(\Cl)C(=O)O | -1% | 33% | 99.5% (active) | -1% | 41% | 99.8% (active) | 1% | 74% (active) | 99.7% (active) | 1% | 3% | 99.3% (active) | -3% | 18% | 99.7% (active) | -6% | 39% | 99.5% (active)
10 | CCOC(=O)C(C(=O)OCC)c1ccc([N+](=O)[O-])o1 | 14% | 82% (active) | 86% (active) | -15% | 96% (active) | 86.4% (active) | 8% | 89% (active) | 89.2% (active) | 6% | 79% (active) | 81.9% (active) | 0% | 94% (active) | 87.9% (active) | 3% | 96% (active) | 82.2% (active)
11 | CC(=O)OCC1OC(n2ncc3c(Sc4c([N+](=O)[O-])ncn4C)ncnc32)C(OC(C)=O)C1OC(C)=O (centres undefined) | 23% | 99% (active) | 99.3% (active) | 25% | 100% (active) | 99.4% (active) | 47% | 99% (active) | 99.5% (active) | 2% | 99% (active) | 99.4% (active) | 16% | 99% (active) | 99% (active) | 18% | 99% (active) | 98.8% (active)
12 | c1ccc(-n2c3ccccc3c3ccccc32)cc1 | 4% | 11% | 86.7% (active) | 4% | 3% | 82.2% (active) | 1% | 9% | 88.2% (active) | 1% | -12% | 37.9% | 5% | 21% | 88.2% (active) | -1% | 11% | 84.5% (active)
13 | CNC(=O)NC(c1cc(OC)c(OC)c(OC)c1)c1cc2c(cc1O)OCO2 (centres undefined) | -15% | -9% | 17.2% | -1% | -8% | 13.4% | -14% | 5% | -0.1% | -28% | -15% | 23.6% | -16% | -4% | -1.6% | -19% | -5% | 16.8%
